# This is a sample that favours compounds with a hit; in the whole collection about 3.5% have one here.
# rCAG binder = binders of r(CAG) RNA repeats, primary screen, biochemical, fluorescence. r(CAG) RNA repeat, TO-PRO-1 dye displacement fluorescence. inhibition, % at 3 µM. 1.3% of 370,000 active;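 active = inhibition above the plate cutoff, the mean of all test compounds on that plate plus 3 SD, cut at about 35% in these data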;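 also: higher means more dye released from RNA so lower well fluorescence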
# MBD2 inh = inhibitors of MBD2 binding to methylated DNA, primary screen, biochemical, TR-FRET, DNA-binding domain, human; inhibition, % at 4.4 µM; Methyl-CpG-binding domain protein 2 (Homo sapiens), Q9UBB5; MBD2 binding to methylated oligonucleotide; 0.31% of 370,000 active; in the data active = inhibition above about 13%
# Target sequence (Q9UBB5 whole entry, looked up, the tested form may be a part): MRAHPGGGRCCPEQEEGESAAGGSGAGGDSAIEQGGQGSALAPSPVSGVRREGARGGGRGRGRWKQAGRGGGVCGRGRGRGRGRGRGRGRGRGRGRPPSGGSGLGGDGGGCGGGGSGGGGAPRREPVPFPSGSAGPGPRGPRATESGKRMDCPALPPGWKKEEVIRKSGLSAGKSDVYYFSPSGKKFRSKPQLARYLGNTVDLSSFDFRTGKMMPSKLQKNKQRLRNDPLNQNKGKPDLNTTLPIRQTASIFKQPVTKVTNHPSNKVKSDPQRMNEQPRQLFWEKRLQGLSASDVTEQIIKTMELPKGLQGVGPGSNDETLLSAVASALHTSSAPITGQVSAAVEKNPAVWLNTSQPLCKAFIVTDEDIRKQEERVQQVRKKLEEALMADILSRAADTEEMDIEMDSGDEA
# PG9 binder = binders of HIV-1 gp120 antibody PG9, primary screen, biochemical, TR-FRET | HIV-1 gp120 / PG9 antibody interaction | TR-FRET gp120-PG9 antibody binding | 0.43% of 360,000 active | inhibition, % at 6.7 µM; in the data active = inhibition above about 8.5%
# LEDGF integ inh = blockers of LEDGF/p75-dependent integrase strand transfer – biochemical, TR-FRET, high throughput, primary screen. inhibition, % at 3.7 µM. 0.64% of 370,000 active. TR-FRET IN-LEDGF/p75 DNA integration, Eu/Cy5. AID 743269, 2014;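 active = inhibition above the screen-wide mean plus 3 SD, cut at about 13% in these data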;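 also: signal is the Cy5 over europium emission ratio at 671 and 618 nm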
# DNMT1 inh = human DNMT1 methyltransferase inhibitors, primary screen, biochemical, molecular beacon, fluorescence, HinP1I cleavage, uHTS. 0.83% of 360,000 active. AID 588458, 2011. DNA (cytosine-5)-methyltransferase 1 (Homo sapiens), P26358. inhibition (reported as % activation of signal), % at 10 µM; in the data active = inhibition above about 50%
# UHRF1 binding = UHRF1 methylated DNA binding inhibitors, primary screen, counter-screen for MBD2 inhibitor project, biochemical, TR-FRET, human UHRF1, single concentration; E3 ubiquitin-protein ligase UHRF1 (Homo sapiens), Q96T88; UHRF1 binding to methylated oligo; inhibition, % at 4.4 µM; 0.75% of 370,000 active; in the data active = inhibition above about 21%;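 also: UHRF1 SRA domain binding a hemimethylated CpG hairpin DNA probe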
# rCAG bind conf = small molecules binding CAG repeat RNA – biochemical, fluorescence, confirmation; shares compounds with rCAG binder; r(CAG) RNA repeat, TO-PRO-1 dye displacement fluorescence; inhibition, % at 3 µM; 70% of 4,300 active;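 active = inhibition above a per-plate cutoff, the mean inhibition of sample wells plus 3 SD, cut at about 35% in these data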;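 also: loss of TO-PRO-1 fluorescence as compound displaces dye from 1x1 AA loop RNA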
# DNA CAG counter = displacement of TO-PRO-1 from CAG DNA duplex, counter-screen for rCAG RNA repeat binder project, biochemical, fluorescence, TO-PRO-1 dye, d(CAG) DNA oligo. inhibition, % at 3 µM. shares compounds with rCAG binder. d(CAG) DNA oligo TO-PRO-1 dye displacement. 94% of 4,300 active;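 active = inhibition above its plate's cutoff, the mean test-well inhibition plus 3 SD, cut at about 4.8% in these data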;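 also: hits displace the dye from DNA and so lower well fluorescence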
# Numbers stand for hits; i = inactive; nt = not tested or not shown.
SMILES,rCAG binder,MBD2 inh,PG9 binder,LEDGF integ inh,DNMT1 inh,UHRF1 binding,rCAG bind conf,DNA CAG counter
CCCCCOC(=O)Nc1ccc(S(=O)(=O)Nc2cccc([N+](=O)[O-])c2)cc1,48,i,i,i,i,i,45,10
Cc1sc2nc(CN3CCOCC3)nc(Cl)c2c1C,i,i,i,i,i,i,nt,nt
CN(C)c1ccc(/C=C(/NC(=O)c2ccccc2)C(=O)N/N=C/c2ccc([N+](=O)[O-])c(O)c2)cc1,67,i,i,i,i,i,62,26
Cc1ccc(C)c(C(=O)CCC(=O)OCn2nnc3ccccc3c2=O)c1,i,i,i,i,i,i,nt,nt
CCOC(=O)c1sc(N/N=C/c2cc(Br)c(O)c(OC)c2)nc1C,47.5,i,i,i,i,i,37.8,16.6
CCOc1ccc(-n2c(SCC(=O)Nc3ccc(S(=O)(=O)Nc4nccs4)cc3)nnc2-c2ccncc2)cc1,69.5,i,nt,i,nt,i,58.7,26.4
Cc1coc2c1C(=O)C(=O)c1c-2ccc2c1CCCC2(C)C,43.3,i,i,i,51.9,i,i,13.1
Cc1ccc(S(=O)(=O)N2[C@@H](c3ccc(C(C)(C)C)cc3)C(C(=O)O)=CC[C@H]2c2cccc(Cl)c2)cc1,88,i,i,i,i,i,75,41
COc1cccc(NC(=O)Nc2nc(SC)ns2)c1,44,i,i,i,i,i,i,9.4
O=C(CSc1nnc(SCc2cccc3ccccc23)s1)Nc1ccc(C(=O)O)cc1,67,i,i,i,i,i,68,30
Cc1cc(=O)[nH]c(SCC(=O)Nc2cccc(Cl)c2F)n1,i,i,nt,i,nt,i,nt,nt
CC(=O)c1sc(NS(=O)(=O)c2ccc(C)cc2)nc1-c1ccccc1,42,i,i,i,i,i,i,7.5
COc1ccccc1C(=O)N1CCC2CCN(C(=O)OC(C)(C)C)C2C1 (configuration not stated),i,i,i,i,nt,i,nt,nt
Cc1cc2oc(C(=O)N3CCN(Cc4ccccc4)CC3)c(C)c2cc1C,i,i,i,i,i,i,nt,nt
COc1cc(/C=C2/SC(=S)N(Cc3ccccc3)C2=O)ccc1O,55.4,i,i,i,i,i,35.1,17.8
O=S(=O)(/C=C/C=C/S(=O)(=O)c1ccccc1)c1ccccc1,i,i,i,i,i,i,nt,nt
CC(=O)Nc1ccc(C=NNc2ccc([N+](=O)[O-])cc2S(=O)(=O)Nc2ccccc2C(=O)O)cc1,57.0,i,i,i,i,i,88.7,64.8
CN1c2ccccc2C(O)=C(C(=S)Nc2ccc(F)c(Cl)c2)S1(=O)=O,81.5,i,i,i,i,i,71.8,32.2
N#CC1=C(N)SC(N)=C(C#N)C1c1cccc(Oc2ccccc2)c1,60,i,i,i,i,i,i,11
CCCCCCC(=O)Nc1cc2c(C)cc(=O)oc2cc1C,i,i,i,i,i,i,nt,nt
COc1ccc(/C=C2\SC(=S)N(CCCC(=O)Nc3ccc(C(=O)O)cc3)C2=O)cc1OC,63.9,i,i,i,i,i,53.4,18.2
Cc1ccc(S(=O)(=O)Nc2ccc3cn[nH]c3c2)cc1,47.1,i,i,i,i,i,i,i
CCOc1ccc(NS(=O)(=O)c2cc3c4c(c2)C(C)C(=O)N4CCC3)cc1 (configuration not stated),i,i,i,i,i,i,nt,nt
COc1cc(/C=C(\C#N)C(=O)Nc2cccc(C(=O)O)c2)ccc1OCc1ccc(C)cc1,i,i,i,i,i,i,nt,nt
Cn1ncc2c(Nc3cccc(Cl)c3)nc(Nc3cccc(Cl)c3)nc21,36,i,i,i,i,i,i,7.5
SMILES,rCAG binder,MBD2 inh,PG9 binder,LEDGF integ inh,DNMT1 inh,UHRF1 binding,rCAG bind conf,DNA CAG counter
O=C(Nc1ccc(C(=O)O)cc1)/C(=C\C=C\c1ccccc1)NC(=O)c1ccccc1Br,54,i,i,i,i,i,35,12
COc1ccc(/C(N)=N/OC(=O)Cc2cccs2)cc1OC,i,i,i,i,i,i,nt,nt
COc1ccc(CCNC(=O)c2ccccc2NS(=O)(=O)c2c(F)cccc2F)cc1,48,i,i,i,i,i,i,9.9
COc1ccc(CNC(=O)c2cccc3c2C(=O)N(Cc2cccnc2)C3)cc1,i,i,i,i,i,i,nt,nt
CC(C)c1nc(CNC(=O)CC2C(=O)NCCN2Cc2ccccc2)cs1 (configuration not stated),i,i,i,i,i,i,nt,nt
O=c1[nH]c2ccccc2nc1-c1c[nH]c2ccccc12,43,i,i,i,i,i,i,14
CCCCOCCCNC(=O)C[C@@H]1C[C@@]2(C(=O)OCC)CCC=C2N(Cc2cccc3ccccc23)C1=O,i,i,i,i,nt,i,nt,nt
CCN(CC)c1ccc(NC(=O)C2CC(=O)N(Cc3ccccc3)C2)cc1 (configuration not stated),i,i,i,i,i,i,nt,nt
CC1CCN(S(=O)(=O)c2ccc3c(c2)c(=O)c(C(=O)NCc2cccs2)cn3C)CC1,42.9,i,i,i,i,i,i,7.5
COc1ccccc1/C=C1\SC(=O)N(CCC(=O)NNC(=O)c2ccccc2Cl)C1=O,i,i,i,i,i,i,nt,nt
NNc1nc2sc3c(c2c(=O)[nH]1)CCc1ccccc1-3,44,i,i,i,i,i,i,8.4
Cc1ccc(-n2c(SCC(=O)Nc3ccc4c(c3)OCO4)nnc2-c2cccs2)cc1,i,i,i,i,i,i,nt,nt
COC(=O)C[C@H]1c2cc(F)ccc2S(=O)(=O)N1Cc1ccccc1,i,i,i,i,i,i,nt,nt
COc1ccc(N(CC(=O)Nc2ccccc2C(=O)O)S(=O)(=O)c2ccc(C)c([N+](=O)[O-])c2)cc1,72,i,i,i,i,i,54,17
CCOc1cc(/C=N/N=C2/NC(=O)C(CC(=O)O)S2)ccc1OCc1ccc(Cl)cc1 (configuration not stated),59.7,i,i,i,i,i,40.1,10.5
